PvdQ inh: P. aeruginosa PvdQ acylase inhibition; hit rate 0.063% among 340,000; purified PvdQ acylase, fluorescence plate reader; AID 488965; inhibition, % at 10 µM; in the data active means inhibition above about 30%, passing the limit was not always enough; inconclusive means no clear call, values can overlap the other calls
pCIP destab: p/CIP protein destabilization; Q05BA5; F442A p/CIP-EGFP cells, EGFP fluorescence, 16 h; decrease of EGFP signal, % at 10 µM; hit rate 0.01% among 290,000;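 active means EGFP signal decrease of at least 30% at 10 µM or well 3 SD below plate mean, unless failing retest; inactive means the rest, including hits failing retest or dose response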
GASC-1 inh: inhibitors of human GASC-1 (JMJD2C) demethylase. inhibition, % at 2.35 µM. GST-JMJD2C(1-420) H3K9me3 demethylation, DELFIA europium. hit rate 0.069% among 330,000. AID 2099. Q9H3R0;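 active means more than half of a compound's replicate wells show inhibition beyond 50%, single wells judged on their own value; inconclusive means some, but no more than half, of replicates pass 50% inhibition; inactive means no replicate passes 50% inhibition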;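 further: signal counts dimethyl H3K9 product captured on neutravidin plate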
Mot1-301 SUMO: blocks SUMOylation pathway, rescuing yeast Mot1-301 growth; S. cerevisiae Mot1-301 growth rescue, ATP luminescence, 38.5C; percent above DMSO median, 100 means doubled; growth rescue, % at 18.8 µM; hit rate 1% among 320,000; AID 2716;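 active means every valid replicate shows activation above 250% relative to neutral control wells; inactive means the rest, any valid replicate at or below 250%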
HDAC3 inh: blocks human histone deacetylase 3; hit rate 0.15% among 320,000; O15379; recombinant HDAC3, fluorogenic peptide/trypsin coupled, fluorescence; AID 2718; inhibition, % at 8.3 µM; in the data active means inhibition above about 26%, passing the limit was not always enough; inconclusive means no clear call, values can overlap the other calls
PHOSPHO1 inh: blocks human PHOSPHO1 phosphatase activity | hit rate 1.1% among 290,000 | Q8TCT1 | recombinant PHOSPHO1, absorbance phosphatase assay | inhibition, % at 13.3 µM | AID 1565; in the data active means inhibition above about 60%
Target sequence (Q8TCT1 whole entry, looked up): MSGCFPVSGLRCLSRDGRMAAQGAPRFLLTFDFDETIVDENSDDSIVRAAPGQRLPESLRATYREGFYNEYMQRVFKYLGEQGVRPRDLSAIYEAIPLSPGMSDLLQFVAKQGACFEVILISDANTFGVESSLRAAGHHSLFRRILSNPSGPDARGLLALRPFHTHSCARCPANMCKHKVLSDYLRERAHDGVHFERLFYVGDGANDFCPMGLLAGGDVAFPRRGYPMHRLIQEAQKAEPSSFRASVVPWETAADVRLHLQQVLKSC
Hits are given with their value; . = inactive; ? = inconclusive; / = no result shown; + = active, no number. In the library only some 2.2% were active in any assay of this set; here they are far more common.

SMILES	PvdQ inh	pCIP destab	GASC-1 inh	Mot1-301 SUMO	HDAC3 inh	PHOSPHO1 inh
CC(C)[C@H](NC(=O)OCc1ccccc1)C(=O)N[C@@H](Cc1c[nH]c2ccccc12)C(=O)O	.	/	.	.	.	/
CCOc1ccccc1N1CSC2=C(C#N)C(c3c(OC)ccc4ccccc34)CC(=O)N2C1 (stereo not drawn)	.	.	.	.	?	92
O=C(CSc1nnc(-c2ccc(O)cc2)n1Cc1ccco1)c1cccs1	.	.	.	.	.	.
C[C@]12CCC(O)CC1=CCC1C2CC[C@]2(C)/C(=N\NC(N)=S)CCC12 (stereo partly drawn)	.	.	.	.	.	/
O=C(NNC(=S)NC(=O)c1cccnc1)c1ccc(F)cc1	.	.	.	.	.	85.0
CSc1nc(=S)c2[nH]c(=S)[nH]c2[nH]1	.	.	.	.	36.5	.
Cn1cccc1/C=N/n1c(-c2ccccc2)n[nH]c1=S	.	.	.	.	.	.
CCn1c(=O)c2cc(C(=O)Nc3ccc(OC)cc3OC)sc2c2ccccc21	.	.	.	+	.	.
Cn1cnnc1SCC(=O)N1CCC(Cc2ccccc2)CC1	.	.	.	.	.	63
CCCCCCCCCCOC(=O)Cn1c(COc2ccc(Cl)cc2)[n+](C)c2ccccc21	.	.	.	.	52.0	.
CS(=O)(=O)N(Cc1ccc(Cl)cc1)c1ccc(C(=O)N2CCN(c3ccccc3)CC2)cc1	.	.	.	.	.	100
CCn1cc(C(=O)NCC(OC)OC)c(=O)c2cc(S(=O)(=O)N3CCOCC3)ccc21	.	.	.	.	.	.
CCOC(=O)C(C)On1c(-c2ccc(Cl)cc2)nc2ccc([N+](=O)[O-])cc21 (stereo not drawn)	.	.	.	.	.	101.5
Cn1c(SCC(=O)Nc2ccc3nc(SCC(=O)N4CCCC4)sc3c2)nnc1-c1ccc(N)cc1	.	.	/	/	/	67
O=S(=O)(Nc1ccncc1Cl)c1ccc2ccccc2c1	.	.	.	.	.	.
Cc1ccc2nc(N3C(=O)C(O)=C(C(=O)c4ccco4)C3c3cccs3)sc2c1 (stereo not drawn)	.	.	.	.	.	86.2
Cc1ccccc1C(=O)Nc1nnc(SC(C)C)s1	.	.	.	.	.	.
CCOc1ccc(NC(=O)C2CCCN(C)C2)cc1 (stereo not drawn)	.	.	.	.	.	.
CCOC(=O)CSc1n[nH]c(=S)s1	.	.	.	.	.	60
Cc1cc(C(=O)N(C)Cc2ccc(Br)cc2)no1	.	.	.	.	.	85
COc1cc(C(C(=O)NC2CCCC2)N(C(=O)Cc2cccs2)C2CC2)cc(OC)c1OC (stereo not drawn)	.	.	.	.	?	.
CCC(CO)[n+]1c(C)cc(/C=C2\Sc3ccccc3N2Cc2ccccc2)cc1C (stereo not drawn)	.	.	.	.	26.3	.
COc1ccc(NC(=O)C2CCCN2C(=O)NC2CCCCC2)cc1OC (stereo not drawn)	.	.	.	.	.	.
COc1ccc(N2CSC3=C(C#N)C(c4cc(OC)c(OC)cc4OC)CC(=O)N3C2)c(OC)c1 (stereo not drawn)	.	.	.	.	38	93
CCc1nnc(NC(=O)CSc2nnc(COc3ccccc3)n2Cc2ccccc2)s1	.	.	.	.	.	60
SMILES	PvdQ inh	pCIP destab	GASC-1 inh	Mot1-301 SUMO	HDAC3 inh	PHOSPHO1 inh
CCCCCCOC(=O)Sc1nc2ccccc2o1	.	.	.	.	.	85.8
COc1ccc(CN2CCCCC2C)c(C)c1C (stereo not drawn)	.	.	50.0	.	.	.
CSc1nnc(-c2ccc([N+](=O)[O-])cc2)o1	57.6	.	.	.	.	.
Cc1ncc(CN2CCN(Cc3ccc(F)cc3)C(CCO)C2)s1 (stereo not drawn)	39.1	.	.	.	.	.
CCOC(=O)/C(=N\Nc1ncnc2ccccc12)c1ccc(C)cc1	.	.	.	.	.	.
O=C(ONc1ccc(N=NC(=O)c2ccccc2O)cc1)c1ccccc1	.	.	.	.	.	83
Cc1ccccc1NC(=O)c1c(C)cc(=O)oc1C	.	.	.	.	.	.
CCOc1ccc(NC(=O)C(=O)NCCN2CCN(S(=O)(=O)c3ccc(C)cc3)CC2)cc1	.	.	.	.	.	.
COc1cccc(S(=O)(=O)Nc2cccc(C(=O)N3CCCC3)c2)c1	.	.	.	.	.	.
COc1cccc(C(CNC(=O)c2ccc(Cl)c(S(=O)(=O)N3CCCC3)c2)N(C)C)c1 (stereo not drawn)	.	/	.	.	.	/
CCCCN(C)CCNC(=O)C(NC(=O)C1CCC(C)CC1)C(C)C (stereo not drawn)	.	.	.	.	.	.
O=C(CSc1ncn[nH]1)N1N=C2/C(=C/c3ccco3)CCCC2C1c1ccco1 (stereo not drawn)	.	.	.	.	.	87.4
COc1ccc(O)c(C(=O)c2cnc3c(c2)c(=O)[nH]c(=O)n3C)c1	.	.	.	.	.	.
Clc1ccc(C2=Nn3c(nnc3-c3cccs3)SC2)cc1	.	.	.	.	.	.
CC(C)=CCC[C@](C)(OC1OC(COC2OCC(O)C(O)C2O)C(O)C(O)C1O)C1CC[C@]2(C)C1C(O)CC1[C@@]3(C)CCC(O[C@@H]4O[C@H](CO)C(O)C(O)C4O[C@@H]4OC(CO)C(O)C(O)C4O)C(C)(C)C3CC[C@]12C (stereo partly drawn)	.	/	.	.	.	/
Cc1cc(=O)oc2cc(NC(=O)C(CCCN=C(N)N)NC(=O)OCc3ccccc3)ccc12 (stereo not drawn)	.	.	.	.	.	.
Cc1ccc(OCc2nnc(SCC(=O)CC(=O)Nc3ccccc3)o2)cc1	.	.	.	/	.	73
COc1ccc(-c2oc3c(OC)c(OC)c(OC)c(O)c3c(=O)c2OC)cc1OC	.	.	.	+	.	.
Cc1ccc(S(=O)(=O)NCc2ccc(C(=O)N3CCN(c4ccccc4)CC3)cc2)cc1	.	.	.	.	.	73
COc1ccc(N2CSC3=C(C#N)C(c4cc(OC)ccc4OC)CC(=O)N3C2)c(OC)c1 (stereo not drawn)	.	.	.	.	42	94
O=C(Nc1nc(-c2ccc(S(=O)(=O)N3CCOCC3)cc2)cs1)c1ccccc1	.	.	.	.	.	.
CCCCCCn1nc(C(=O)OCC(=O)c2c(N)n(C)c(=O)n(C)c2=O)c2ccccc2c1=O	.	.	.	.	.	60.9
COc1ccc(CCNCC(=O)Nc2ccc(OC(F)(F)F)cc2)cc1OC	.	.	.	.	.	.
CC(Sc1n[nH]c(N)n1)C(=O)C12CC3CC(CC(C3)C1)C2 (stereo not drawn)	.	.	.	.	.	.
O=c1c2cc(O)c(O)cc2oc2cc(O)c(C3OC(CO)C(O)C(O)C3O)c(O)c12 (stereo not drawn)	.	/	?	.	.	/
SMILES	PvdQ inh	pCIP destab	GASC-1 inh	Mot1-301 SUMO	HDAC3 inh	PHOSPHO1 inh
COC(=O)c1ccccc1S(=O)(=O)NCc1nc2nc(C)cc(C)n2n1	.	.	.	.	.	.
CC(=O)NN1C(=O)/C(=C/c2ccc(Br)o2)SC1=S	.	.	.	.	.	87.0
COc1cccc(-n2c(CNC(=O)OC(C)(C)C)n[nH]c2=S)c1	.	.	.	.	.	84
O=C(c1ccccc1)N1CCN(S(=O)(=O)N2CCOCC2)CC1	.	.	.	.	.	.
CCOC(=O)N1CCC(NC(=O)c2cc3c(=O)[nH]c4ccccc4c3n2C)CC1	.	.	.	.	.	.
O=C(CSC1CC(=O)N(CCc2ccccc2)C1=O)Nc1ccc(Br)cc1 (stereo not drawn)	.	.	.	.	.	.
C=CC[C@H](CC(=O)N(CCO)Cc1ccccc1)C(=O)N[C@H](COC(=O)[C@@H](CC=C)CC(=O)OC(C)(C)C)Cc1ccccc1	.	/	.	.	29.6	/
